The source of these data is PubChem BioAssay (NCATS).

Where “and” joins values, the source holds several entries; their conditions need not be identical. Identical values can stand only once. Records with an inconclusive call do not appear. Entries that show only a call come without a potency. Calls of active or inactive are those of the source. Calls follow the shape of the dose curve; as a rule, active = well fitted cell-killing curve with a large enough effect; inconclusive = small, poorly fitted or top-dose-only effect, or effect the other way; inactive = no such curve, though single readings can be large or run the other way.
Potency is read from the fitted curve at half-maximal effect.

This experiment in a line: qHTS of pediatric cancer cell lines to identify multiple opportunities for drug repurposing: Confirmatory screen for MG 63 (6-TG R) cells (AID 1347119). Also: nearly all actives have a fitted effect of over 55% in size. The conditions noted are these: MG-63 (6-TG resistant) osteosarcoma viability; series mostly up to 45.9 µM. From the text:
Drug repurposing or repositioning has been offered as a strategy for drug development in oncology programs. This approach has special potential for childhood cancers and other rare or orphan diseases, where the expected return on new drug development has been a disincentive to pharmaceuticals.
In this project we exploit the poly-pharmacology of drugs to discover new indications via phenotypic screening of a panel of 19 well-characterized cell lines derived from solid tumors seen in children and adolescents. The goal is to identify approved drugs with previously unrecognized anticancer properties that has the potential to reveal new mechanisms and biological processes involved in carcinogenesis or drug resistance. We employed a titration-based paradigm (quantitative high-throughput screening or qHTS), where all compounds were tested at multiple concentrations for their effect on cell viability. Concentration-response curves (CRCs) were derived directly from the primary screen, and both potency and efficacy values were used to identify compounds with robust bioactivity profiles. We screened the NIH Chemical Genomics Center (NCGC) Pharmaceutical Collection (NPC) and Mechanism Interrogation Plate (MIPE) small molecule collections of approved and investigational compounds against these cell lines; and measured metabolically active cells after 48 hours of compound treatment as a proxy for cell viability.
Assay Submitter: Nathalia J. Martinez, National Center for Advancing Translational Sciences, National Institutes of Health, Rockville, MD, USA; email: natalia.martinez@nih.gov
[1] Shen, M et al. Quantitative high-throughput phenotypic screening of pediatric cancer cell lines identifies multiple opportunities for drug repurposing. Oncotarget 2017 Dec 19;9(4):4758-4772. PMID 29435139.
The cells were obtained from University of North Carolina (UNC), Pediatric Preclinical Testing Program (PPT), and Coriell Institute (CI).
qHTS cell viability assay:
Cells were assayed in growth media at a density of 500-1,000 cells/well. Five microliters of cells were dispensed into 1,536-well, white, solid-bottom, TC-treated plates (Greiner Bio One) using a multidrop dispenser and incubated at 37 degrees C, 5% CO2, under a humidified atmosphere for 5 hours. Twenty-three nanoliters of compounds and controls (neutral control DMSO or positive control bortezomib at final concentration of 2.3 µM) were subsequently transferred by Kalypsys pintool. For primary screens, the MIPE collection was tested at 11-point dilutions (final concentrations range from 0.78 nM to 46 µM) and the NPC collection at 8-point dilutions (final concentrations range from 0.59 nM to 46 µM). Compounds tested in follow-up screens were assayed at 11-point dilutions. Cells were incubated for 48 hours, followed by addition of 3 µL of CellTiter-Glo (Promega). After a 15 min incubation at room temperature, samples were analyzed for luminescence intensity using a ViewLux High-throughput CCD imager equipped with clear filters.
Consider `CCOC(=O)[C@H](CCc1ccccc1)N[C@H]1CS[C@H](c2cccs2)CN(CC(=O)O)C1=O`, for which the Potency entry was “inactive”.

For `CNNCc1ccc(C(=O)NC(C)C)cc1`, the Potency entry is “inactive”.

As for `COC(=O)Nc1nc2ccc(S(=O)c3ccccc3)cc2[nH]1` (configuration not stated), the Potency was 1.31 µM (active).

`N=C(N)c1ccc(OCCCCCOc2ccc(C(=N)N)cc2)cc1`: the Potency is 11.7 µM (active).

Regarding `COc1cc2c(Nc3ccc(Br)cc3F)ncnc2cc1OCC1CCN(C)CC1`, the Potency result was “inactive”.

Consider `CCc1c2c(nc3ccc(OC(=O)N4CCC(N5CCCCC5)CC4)cc13)-c1cc3c(c(=O)n1C2)COC(=O)[C@]3(O)CC`, for which the Potency was 1.85 µM (active).

`COc1cc2nc(N3CCCN(C)CC3)nc(NC3CCN(Cc4ccccc4)CC3)c2cc1OC`: the Potency entry was “inactive”.

As for `Oc1c(Cl)cc(Cl)c2cccnc12`, the Potency is 11.7 µM (active).

For the compound `Nc1nc(F)nc2c1ncn2[C@@H]1O[C@H](CO)[C@@H](O)[C@@H]1O`, the Potency was 737 nM (active) and 827 nM (active).

As to `Nc1nc(N)nc(-c2cc(Cl)ccc2Cl)n1`, the Potency result was “inactive”.

As for `CC(C)C[C@H](NC(=O)[C@H](CCc1ccccc1)NC(=O)CN1CCOCC1)C(=O)N[C@@H](Cc1ccccc1)C(=O)N[C@@H](CC(C)C)C(=O)[C@@]1(C)CO1`, the Potency is 0.0657 µM (active).

In the case of `CC(C)NCC(O)c1ccc(NS(C)(=O)=O)cc1` (configuration not stated), the Potency entry is “inactive”.

In the case of `COc1cc([C@@H]2c3cc4c(cc3[C@H](O)[C@H]3COC(=O)[C@H]23)OCO4)cc(OC)c1OC`, the Potency is 0.0329 µM (active).

Turning to `CN(C)c1ccc(C(=C2C=CC(=[N+](C)C)C=C2)c2ccc(N(C)C)cc2)cc1`, the Potency was 0.827 µM (active).

As for `Nc1nc(=S)c2[nH]cnc2[nH]1`, the Potency entry was “inactive”.

Consider `S=P(N1CC1)(N1CC1)N1CC1`, for which the Potency result is “inactive”.

As to `O=S(=O)(O)CCS`, the Potency is 5.22 µM (active).

With `CCCCOc1ccc(CC(=O)NO)cc1`, the Potency entry was “inactive”.

Take `CN1CCCC(n2nc(Cc3ccc(Cl)cc3)c3ccccc3c2=O)CC1` (configuration not stated): the Potency entry is “inactive”.

Take `COC(=O)Nc1nc2ccc(Sc3ccccc3)cc2[nH]1`: the Potency is 0.928 µM (active).

On to `CC1CC2C3CCC4=CC(=O)C=C[C@]4(C)[C@@]3(F)[C@@H](O)C[C@]2(C)[C@@]1(O)C(=O)CO` (some centres not stated), for which the Potency entry was “inactive”.

Take `CCC(=O)O[C@]1(C(=O)SCF)[C@H](C)C[C@H]2[C@@H]3C[C@H](F)C4=CC(=O)C=C[C@]4(C)[C@@]3(F)[C@@H](O)C[C@@]21C`: the Potency result is “inactive”.

`CCC(=O)O[C@]1(C(=O)CCl)[C@@H](C)C[C@H]2[C@@H]3CCC4=CC(=O)C=C[C@]4(C)[C@@]3(F)[C@@H](O)C[C@@]21C`: the Potency result was “inactive”.

In the case of `Nc1[nH]c(=O)ncc1F`, the Potency result is “inactive”.

As for `O=NN(CCCl)C(=O)NC1CCCCC1`, the Potency entry was “inactive”.

Take `CNS(=O)(=O)CCc1ccc2[nH]cc(C3CCN(C)CC3)c2c1`: the Potency entry was “inactive”.

Consider `CNCC[C@H](Oc1cccc2ccccc12)c1cccs1`, for which the Potency was 26.1 µM (active).

Consider `Nc1nc(N)c2nc(CNc3ccc(C(=O)NC(CCC(=O)O)C(=O)O)cc3)cnc2n1` (configuration not stated), for which the Potency entry is “inactive”.

`Cn1nnc2c(C(N)=O)ncn2c1=O`: the Potency entry was “inactive”.

Regarding `CC(C)(C#N)c1cc(Cn2cncn2)cc(C(C)(C)C#N)c1`, the Potency entry is “inactive”.

With `CC(C)(C)C(=O)OCOP(=O)(COCCn1cnc2c(N)ncnc21)OCOC(=O)C(C)(C)C`, the Potency is 5.22 µM (active).

As for `COc1cc(NCc2ccc3nc(N)nc(N)c3c2C)cc(OC)c1OC`, the Potency is 20.8 µM (active).
